Data on 9 molecules can be found in PubChem BioAssay (NCI).

SMILES strings stand for the structures. The panel holds about 83,000 compounds, 20% with a hit somewhere; the sample as a whole holds those more often.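 Cell lines were cultured in 96-well plates, exposed to a single compound concentration, and assessed for percent growth 48 hours later.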 Values without a mark were called inactive. Calls of active or inactive are those of the source. Rule for the calls: active = growth percent below 10; inactive = the rest.

Test systems include SK-MEL-2 melanoma; EKVX NSCLC; SN12C renal; UO-31 renal; TK-10 renal; ACHN renal; CAKI-1 renal; A498 renal; CCRF-CEM leukemia; MOLT-4 leukemia; SR leukemia; RPMI-8226 leukemia; OVCAR-5 ovarian; OVCAR-4 ovarian; SK-OV-3 ovarian; IGROV1 ovarian; OVCAR-3 ovarian; HS 578T breast; NCI/ADR-RES ovarian; OVCAR-8 ovarian.
Test in all cases: NCI-60 one-dose screen, 48 h (100 = growth as untreated, 0 = no growth, -100 = all killed)
Common to all, as to conditions: 10 µM unless noted

With `COc1cc(C(=O)N2N=C(c3ccc(S(C)(=O)=O)cc3)CC2c2ccco2)cc(OC)c1OC` (centres undefined), the growth was 59.1% in the assay on SK-MEL-2 melanoma; 86% in the assay on EKVX NSCLC; 92.5% in the assay on SN12C renal; 18.6% with UO-31 renal; 106% in the assay with TK-10 renal; 48.5% in the assay on ACHN renal. In addition, the growth in the assay on CAKI-1 renal is 43.7%; with A498 renal, 76.7%; in the assay with CCRF-CEM leukemia it was 42%; in the assay with MOLT-4 leukemia it was 41.5%; in the assay on SR leukemia it was 8.01% (active); in the assay with RPMI-8226 leukemia, 44.6%. Moreover, the growth is 89.5% with OVCAR-5 ovarian; 84.1% in the assay with OVCAR-4 ovarian; 84.3% with SK-OV-3 ovarian; -2.69% (active) with IGROV1 ovarian; 5% (active) in the assay with OVCAR-3 ovarian; 74.9% in the assay with HS 578T breast. In the assay on NCI/ADR-RES ovarian, the growth was 63.1%.
Take `NCCCNc1nc2ccccc2c2c(=O)c3cc(C(F)(F)F)ccc3sc12`: the growth is 89.7% in the assay with SK-MEL-2 melanoma; 71.6% with EKVX NSCLC; 51.9% in the assay with SN12C renal; 31.9% with UO-31 renal; 51.9% in the assay with TK-10 renal; -10.8% (active) in the assay on ACHN renal. The growth with CAKI-1 renal was -67.7% (active); in the assay on A498 renal it was 23.6%; with CCRF-CEM leukemia, 5.18% (active); in the assay with MOLT-4 leukemia it was -20.1% (active); in the assay on SR leukemia, -14.9% (active); with OVCAR-8 ovarian it was 0.22% (active). Besides, the growth is 69.8% with OVCAR-5 ovarian; -45% (active) with OVCAR-4 ovarian; 84.3% in the assay on SK-OV-3 ovarian; 34.8% with IGROV1 ovarian; -72.4% (active) in the assay on OVCAR-3 ovarian; 12.2% in the assay on HS 578T breast. Also, the growth in the assay with NCI/ADR-RES ovarian was -15.9% (active).
Regarding `COc1ccc(CNC(=O)[C@H](O)[C@@H](N)Cc2ccccc2)cc1`, the growth in the assay on SK-MEL-2 melanoma was 123%; with EKVX NSCLC, 99.8%; in the assay on SN12C renal, 97.5%; with UO-31 renal it was 92%; in the assay on TK-10 renal, 102%; in the assay with ACHN renal, 107%. The growth is 90.7% with CAKI-1 renal; 90.8% in the assay with A498 renal; 102% with CCRF-CEM leukemia; 107% in the assay on MOLT-4 leukemia; 93.4% in the assay with SR leukemia; 108% in the assay on OVCAR-8 ovarian. For the same molecule, the growth with OVCAR-5 ovarian was 98%; in the assay with OVCAR-4 ovarian, 104%; in the assay with SK-OV-3 ovarian it was 110%; in the assay on IGROV1 ovarian it was 109%; in the assay on OVCAR-3 ovarian, 119%; with HS 578T breast it was 102%. Further, the growth in the assay on NCI/ADR-RES ovarian is 109%.
Regarding `O=C(Nc1nc2ccc(F)cc2s1)c1cccnc1Nc1ccc(Cl)cc1Cl`, the growth in the assay on SK-MEL-2 melanoma was 43.5%; with EKVX NSCLC, 1.03% (active); in the assay with SN12C renal, 9.61% (active); with UO-31 renal, 28.5%; in the assay on TK-10 renal, 11.4%; with ACHN renal, 27.5%. For the same molecule, the growth with CAKI-1 renal is -0.286% (active); in the assay on A498 renal, -4.34% (active); in the assay with CCRF-CEM leukemia, -3.42% (active); in the assay with MOLT-4 leukemia, 46%; in the assay on SR leukemia, 32.8%; in the assay on OVCAR-8 ovarian it was 19.5%. In addition, the growth with OVCAR-5 ovarian was 64.3%; with OVCAR-4 ovarian it was -31.3% (active); with SK-OV-3 ovarian, 44%; in the assay on IGROV1 ovarian it was 30.5%; with OVCAR-3 ovarian, -3.55% (active); with HS 578T breast, 20.9%. The growth in the assay with NCI/ADR-RES ovarian was 1.58% (active).
For the molecule `O=C(Nc1ccc(I)cc1F)c1cc(I)ccc1O`, the growth with SK-MEL-2 melanoma was -19.3% (active); in the assay on EKVX NSCLC it was 6.21% (active); in the assay on SN12C renal it was -10.4% (active); in the assay with UO-31 renal it was -9.71% (active); in the assay with TK-10 renal, 14.7%; in the assay with ACHN renal, -5.98% (active). For the same molecule, the growth in the assay on CAKI-1 renal is 3.29% (active); in the assay with A498 renal, -49.1% (active); in the assay on CCRF-CEM leukemia, 15.3%; in the assay on MOLT-4 leukemia it was -10% (active); in the assay on SR leukemia it was 3.39% (active); in the assay with OVCAR-8 ovarian it was 12.7%. Besides, the growth in the assay on OVCAR-5 ovarian was 21.6%; with OVCAR-4 ovarian, 22.3%; in the assay on SK-OV-3 ovarian, 13.9%; with IGROV1 ovarian, 18.4%; with OVCAR-3 ovarian, 4.35% (active); with HS 578T breast, 3.07% (active). Further, the growth in the assay on NCI/ADR-RES ovarian was 5.58% (active).
As for `CN1C(=C2C(=O)OC(C)(C)OC2=O)CCC1C(=O)NCc1ccc(Cl)cc1Cl` (centres undefined), the growth with SK-MEL-2 melanoma was 91.7%; in the assay with EKVX NSCLC, 97.5%; in the assay with SN12C renal it was 93.3%; in the assay with UO-31 renal, 85%; in the assay with TK-10 renal it was 93.8%; in the assay on ACHN renal it was 97%. For the same molecule, the growth in the assay on CAKI-1 renal was 95%; with A498 renal, 59.5%; with CCRF-CEM leukemia, 86.4%; with MOLT-4 leukemia, 94.6%; in the assay on SR leukemia it was 94.7%; in the assay with RPMI-8226 leukemia it was 82.9%. The growth with OVCAR-5 ovarian is 94.9%; in the assay on OVCAR-4 ovarian it was 98.2%; in the assay with SK-OV-3 ovarian it was 85.8%; in the assay on IGROV1 ovarian it was 99.8%; with OVCAR-3 ovarian, 101%; with HS 578T breast, 97.5%. In the assay on NCI/ADR-RES ovarian, the growth is 101%.
`C=C(C)C1CCC2(C)OC2C1` (centres undefined): the growth is 111% with SK-MEL-2 melanoma; 87.4% in the assay with EKVX NSCLC; 108% in the assay on SN12C renal; 115% with UO-31 renal; 100% in the assay with TK-10 renal; 104% with ACHN renal. Moreover, the growth was 81.2% with CAKI-1 renal; 141% in the assay on A498 renal; 110% in the assay with CCRF-CEM leukemia; 90.7% with MOLT-4 leukemia; 116% with SR leukemia; 113% with OVCAR-8 ovarian. The growth was 102% in the assay on OVCAR-5 ovarian; 94.6% with OVCAR-4 ovarian; 116% with SK-OV-3 ovarian; 89.5% in the assay with IGROV1 ovarian; 123% in the assay with OVCAR-3 ovarian; 106% in the assay on HS 578T breast. The growth in the assay with NCI/ADR-RES ovarian is 99.6%.
Consider `C(=N/Nc1ncnc2nc[nH]c12)/c1ccccn1`, for which the growth in the assay on SK-MEL-2 melanoma was 71.5%; in the assay with EKVX NSCLC it was 24.9%; with SN12C renal, 36.6%; with UO-31 renal it was 3.16% (active); with TK-10 renal it was 56.1%; in the assay with ACHN renal it was 23.4%. In addition, the growth in the assay on CAKI-1 renal was -25.4% (active); in the assay on A498 renal, 55%; with CCRF-CEM leukemia, 23.7%; in the assay with MOLT-4 leukemia, 22.2%; with SR leukemia, 25.7%; in the assay with OVCAR-8 ovarian it was 28.5%. The growth in the assay with OVCAR-5 ovarian was 50.8%; in the assay on OVCAR-4 ovarian it was 31.9%; in the assay with SK-OV-3 ovarian it was 28.9%; in the assay with IGROV1 ovarian, -8.74% (active); in the assay on OVCAR-3 ovarian, 51%; in the assay on HS 578T breast, 64.1%.
Consider `O=C1c2ccccc2NC(n2sc3ccccc3c2=O)N1c1ccccc1` (centres undefined), for which the growth was 99.5% in the assay with SK-MEL-2 melanoma; 85.5% in the assay with EKVX NSCLC; 98.4% in the assay on SN12C renal; 78.4% in the assay on UO-31 renal; 109% with TK-10 renal; 99.6% in the assay on ACHN renal. Moreover, the growth in the assay with CAKI-1 renal was 93.9%; in the assay on A498 renal, 89.2%; with CCRF-CEM leukemia it was 104%; with MOLT-4 leukemia, 99.4%; in the assay with SR leukemia, 87.4%; in the assay on RPMI-8226 leukemia, 101%. The growth in the assay with OVCAR-5 ovarian was 110%; in the assay with OVCAR-4 ovarian, 98.5%; in the assay on SK-OV-3 ovarian it was 103%; with OVCAR-3 ovarian, 101%; in the assay on HS 578T breast it was 106%; with NCI/ADR-RES ovarian, 95%.
